Measurements: PubChem BioAssay (NCI)
Compounds without any hit were thinned out: in the full panel of roughly 83,000, 20% have a hit.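 Percent growth is the endpoint: 0 to 100 indicates growth inhibition (40 means 60% inhibition), 0 means no net growth, and negative values indicate cell death.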 Active and inactive are the calls of the source. Rule for the calls: active = growth percent below 10; inactive = the rest.

These molecules were tested on MALME-3M melanoma (assay: NCI-60 one-dose screen, 48 h (100 = growth as untreated, 0 = no growth, -100 = all killed)). Conditions: 10 µM unless noted.

Compound	growth
CNc1sc(S(=O)(=O)NC)nc1S(=O)(=O)c1ccc(C)cc1	110% (inactive)
COc1cccc(N2CCN(C3=C(Cl)C(=O)c4ncccc4C3=O)CC2)c1	61.6% (inactive)
O=C1[C@@H]2Cc3c([nH]c4ccccc34)[C@@H](c3ccc(Cl)cc3)N2C(=O)CN1C1CCN(Cc2ccccc2)CC1	79.6% (inactive)
CC(=O)OCCCCN1C=C/C(=C\C(=O)n2ccc3ccccc32)c2ccccc21	106% (inactive)
CN1CCN(c2ccc(Nc3nc(NCCNS(=O)(=O)c4ccc5ccccc5c4)c4sccc4n3)cc2)CC1	2.39% (active)
CC1=C(C)C(=O)C(Nc2ccc3c(c2)OCCO3)=C(Br)C1=O	122% (inactive)
C=C(C)[C@@H]1CC[C@]2(C(=O)NC3CCCCC3)CC[C@]3(C)[C@H](CC[C@@H]4[C@@]5(C)CC[C@H](N)C(C)(C)[C@@H]5CC[C@]43C)[C@@H]12	95.3% (inactive)
CCOC(=O)c1c(NC(=O)c2ccc(C(F)(F)F)cc2)sc2c3c(ccc12)OCN(C)C3	72.6% (inactive)
C#CCN(C)CCCOc1ccc(NCc2ccc(/C=C/C(=O)NO)cc2)cc1Cl	4.84% (active)
COc1cc(/C=N\NC(=O)c2ccc3nc(-c4ccc(Br)cc4)[nH]c3c2)cc(OC)c1OC	23.4% (inactive)
C=C1CCc2nc(SCC(=O)O)ccc2N1	104% (inactive)
CN1CCC[C@]2(C)[C@H]3CC[C@@H]4[C@@H]5[C@H]6OC[C@@]5(CCC6(C)C)CC[C@@]4(C)[C@]3(C)CC[C@H]2C1(C)C	89.1% (inactive)
C=C(C=O)[C@@H]1CC[C@]2(C(=O)O)CC[C@]3(C)C(CC[C@@H]4[C@@](C)(CCC#N)[C@H](C(=C)C=O)CC[C@]43C)[C@@H]12 (stereo not given in full)	5.28% (active)
NCCNC(=O)c1cccc(COc2ccccc2NC(=O)c2cc(Cl)c(Cl)[nH]2)c1	100% (inactive)
COc1ccc(C2c3[nH]c4ccc(Cl)cc4c3CCN2c2oc(CO)nc2C#N)cc1 (stereo not given)	72.1% (inactive)
CN(C)c1ccc(-c2cc(-c3c[nH]c4ccccc34)nc(N)c2C#N)cc1	64.4% (inactive)
COc1ccccc1/C=C1\Oc2ccc(O)c(O)c2C1=O	102% (inactive)
CCCCCc1ccc(S(=O)(=O)Nc2cc(-c3csc(N)n3)ccc2OC)cc1	96.1% (inactive)
O=C(O)c1ccc(-n2c(=O)n(-c3cccc(C(F)(F)F)c3)c(=O)c3cc(-c4ccc(F)cc4F)ccc32)cc1	-12.8% (active)
Nn1c(=O)n(-c2cccc(C(F)(F)F)c2)c(=O)c2cc(-c3ccc(F)cc3F)ccc21	-17.2% (active)

Compound	growth
CCCCN1C(=O)/C(=c2\sc3n(c2=O)C2C(NN=3)N(CC)C(=O)N2CC)c2cc(C)ccc21 (stereo not given)	89.3% (inactive)
CC(C)[C@H]1c2[nH]c3ccccc3c2C[C@H]2C(=O)N(CCCCCCC(=O)NO)CC(=O)N12	31.1% (inactive)
O=C(N/N=C\c1ccc(F)cc1)c1ccc2nc(-c3ccc(Br)cc3)[nH]c2c1	-49.9% (active)
NC1[C@H]2CN(c3cnc(C(=O)Nc4cc(F)cc5cccnc45)cn3)C[C@@H]12 (stereo not given in full)	57.5% (inactive)
Cc1ccsc1[C@H]1c2[nH]c3ccccc3c2C[C@H]2C(=O)N(CCCCCCC(=O)NO)CC(=O)N12	25.6% (inactive)
CC(=O)N(O)CCCCCNC(=O)CCC(=O)N(O)CCCCCNC(=O)CCC(=O)N(O)CCCCCN(CCCCCCCCCC[P+](c1ccccc1)(c1ccccc1)c1ccccc1)CCCCCCCCCC[P+](c1ccccc1)(c1ccccc1)c1ccccc1	-17.4% (active)
O=c1nc(Nc2ccc([N+](=O)[O-])cc2O)sc2ccccc12	30.7% (inactive)
Cc1cc2nc(C(Cl)Cl)nc(-c3ccc(S(=O)(=O)N(C)C)cc3)n2n1	17.3% (inactive)
C/C(CC1(O)C(=O)Nc2ccccc21)=N\O (stereo not given)	96.2% (inactive)
C[C@]12CC[C@H]3[C@@H](CC=C4C[C@@H](O)CC[C@@]43C)[C@@H]1CC[C@@H]2[C@](C)(O)CCc1cccnc1	47% (inactive)
O=C(CSc1nnc(-c2cccs2)n1-c1ccccc1)Nc1ccccc1F	70.2% (inactive)
CC(=C(c1ccc(OCCCN(C)C)cc1)c1ccc(OCCCN(C)C)cc1)c1ccc(Cl)cc1	85.8% (inactive)
O=C(CSc1nc2ccccc2c(=O)n1-c1ccc(Cl)c(Cl)c1)Nc1ccc(S(=O)(=O)Nc2ccc(Cl)nn2)cc1	98.5% (inactive)
COC(=O)CCSC1=C(C)C(=O)c2ccccc2C1=O	104% (inactive)
CCc1cc(OC(=O)N2CCC(N3CCCCC3)CC2)ccc1Nc1cc(-c2ccc(-n3cccn3)cc2)[nH]n1	-6.02% (active)
O=C(Nc1cc(C(F)(F)F)cc(C(F)(F)F)c1)Nc1ccc2oc(=O)ccc2c1	-26.4% (active)
Cc1ccc2c(n1)C(=O)C(Cl)=C(Nc1ccc(C(=O)OC(C)(C)C)cc1)C2=O	24% [9.25 µM] (inactive)
Cc1cc(=O)[nH]c(O)c1C#N	105% (inactive)
CCN(CC)S(=O)(=O)c1ccc(-c2nc(C(Cl)Cl)nc3cc(C)nn23)cc1	-7.09% (active)
CNC(=O)Nc1ccc(Nc2cc(-c3ccc(-n4cccn4)cc3)[nH]n2)c(C)c1	125% (inactive)
